Results reported in PMC4552634, “A New Set of Chemical Starting Points with Plasmodium falciparum Transmission-Blocking Potential for Antimalarial Drug Discovery” (PLoS ONE, 2015).
The campaign covered roughly 13,000 compounds. About 3,200 (25%) showed an effect of 50% or more. Some of the results follow.

Test system: P. falciparum stage V gametocytes
Set-up: BacTiter-Glo ATP luminescence viability of purified stage V gametocytes in 384-well plates, per cent inhibition versus DMSO
Conditions: 48 h, 5 µM; inhibitor

Compound	% Inhibition [%]
COc1ccc(NC(=O)CSc2nc(-c3ccccc3Cl)ns2)cc1OC [TCMDC-125346]	40.34
CC(C)(C)CCN1CCC(NC(=O)c2ccc(-c3cccc(C(F)(F)F)c3)s2)CC1 [TCMDC-134322]	-68.21
Cc1cc(=O)c(-c2cccc(Oc3ccc(Cl)cc3)c2)c(C)[nH]1 [TCMDC-137415]	52.21
O=C(C1COc2ccccc2O1)N(CCCn1ccnc1)Cc1csc(-c2ccc(CNCc3ccccc3)cc2)n1 (centres unmarked) [TCMDC-141813]	25.07
COc1cc(NCC(C)CNCc2cn(Cc3ccccc3)c3ccccc23)nc2ccccc12 (centres unmarked) [TCMDC-140496]	91.67
COc1cc(NC(=O)Nc2ccc([N+](=O)[O-])cc2OC)c(OC)cc1Cl [TCMDC-124366]	14.63
Cc1cc(NC(=O)c2ccco2)ccc1OC1CCN(Cc2ccc(C#N)cc2)CC1 [TCMDC-133956]	24.43
Cc1[nH]c(C)c(-c2ccc(-c3ccccc3F)nc2)c(=O)c1Br [TCMDC-135926]	66.81
O=C(Nc1ccc(Oc2ccccc2)cc1)N1CCC(CCN2CCC(c3c[nH]c4ccccc34)CC2)CC1 [TCMDC-140190]	106
CO/C(=C\C=C\c1cc2cc(Cl)c(Cl)cc2[nH]1)C(=O)NCCCN1CCC(c2ccccc2)CC1 [TCMDC-139272]	8.329
O=C(NCc1cccc(F)c1)Nc1cccc(-c2cccc(-c3nc4ccc(C(F)(F)F)cc4[nH]3)c2)c1 [TCMDC-133292]	-20.5
N#Cc1ccc(CN2CCCN(Cc3cccc(NC(=O)c4cc5ccccc5s4)c3)CC2)cc1 [TCMDC-141866]	-28.76
CC(C)(C)C(=O)N1CCN(c2ccc([N+](=O)[O-])c(NC3CC3)c2)CC1 [TCMDC-123687]	84.84
Cc1ccc(Nc2nc3cc(Nc4ccnc(Nc5cccc(CS(C)(=O)=O)c5)n4)ccc3o2)cc1 [TCMDC-141957]	-56.36
COc1cc2nc(N3CCC(C(N)=O)CC3)nc(NCc3ccccc3)c2cc1OC [TCMDC-132023]	16.05
O=C(Nc1cccc(CN2CCCN(Cc3ncc[nH]3)CC2)c1)c1cc2ccccc2s1 [TCMDC-141877]	80.03
COc1ccccc1CNC(=O)c1ccc(N2CCN(c3ccncc3)CC2)cn1 [TCMDC-135158]	60.69
CCCN(CC1CC1)c1ncc(-c2ccccc2CNCc2ccccc2O)cn1 [TCMDC-132574]	-10.65
Cc1cc(-c2cccc3c(C(=O)N4CCc5cc6nccc(N7CCCN(C)CC7)c6cc54)cccc23)cc(C)n1 [TCMDC-140244]	100.8
O=C(Nc1ccc(-c2nc3ccccc3[nH]2)cc1)C1CCN(Cc2ccc(F)cc2)CC1 [TCMDC-124680]	4.478
CC(C)C(=O)ONC1=NC(C)(C)N(OCCCOc2cc(Cl)c(Cl)cc2Cl)C(NOC(=O)C(C)C)=N1 [TCMDC-131788]	-4.555
COc1ccc(OCC(=O)Nc2cc(-c3nc4ccccc4[nH]3)ccc2Cl)cc1 [TCMDC-125425]	-8.801

Compound	% Inhibition [%]
CCCCC(=O)Nc1nonc1-c1ccc(OCC)c(OCC)c1 [TCMDC-125071]	74.8
Cc1c(Cl)cccc1S(=O)(=O)N1CCCCC(c2ccc(C(F)(F)F)cc2)=N1 [TCMDC-134534]	-14.43
CN1CCN(CCCN(Cc2cccc(-c3ccc(CNCc4ccc5c(c4)OCO5)cc3)c2)C(=O)Nc2ccccc2)CC1 [TCMDC-140596]	57.54
O=C(Nc1ccc(Cl)c(Cl)c1)Nc1ccc2nccc(N3CCNCC3)c2c1 [TCMDC-139452]	-0.1389
Cc1cccc2nc(-c3ccc(-c4ccc(CNCc5ccc(CN)cc5)cc4)s3)[nH]c12 [TCMDC-132809]	97.61
COc1cc(NC(=O)c2nn(CCCN3CCC(N4CCCC4)CC3)cc2-c2ccc(Cl)c(Cl)c2)cc(OC)c1OC [TCMDC-141725]	29.9
O=C(O)c1cc(C(F)(F)F)co1 [TCMDC-124155]	-1.887
CCCCCCN1CCC(NCc2ccc(Cl)cc2)CC1 [TCMDC-141666]	71.31
CC(C)c1ccc(NC(=O)NCC2CCCN(CCCCCNC(=O)/C=C/c3ccc(Cl)c(Cl)c3)C2)cc1 (centres unmarked) [TCMDC-139519]	58.09
COc1cc2c(cc1S(=O)(=O)c1ccc(NC(=O)c3cc4ccccc4s3)cc1)CCN(C)CC2 [TCMDC-133789]	17.23
CCCCCc1cc(O)c2c(c1)OC(C)(C)CC2C1=CCN(Cc2cccnc2)CC1 (stereo not drawn) [TCMDC-131417]	-23.46
Cn1cc(CN2CCC(OC(c3ccccc3)c3ccc(Cl)cc3)CC2)cn1 (stereo not drawn) [TCMDC-136165]	63.85
Cc1ccc(S(=O)(=O)NC2CCN(c3ccnc4cc(Cl)ccc34)C2)cc1 (centres unmarked) [TCMDC-133652]	11.61
COCCN(C(=O)Cc1cccs1)C(C(=O)NCc1ccc(OC)cc1)c1ccc(C(C)C)cc1 (centres unmarked) [TCMDC-125625]	-2.779
Cc1ccc2nc(-c3cc(-c4cccc(CCN5CCOCC5)c4)cnc3N)[nH]c2c1 [TCMDC-133136]	-33.78
O=C(NCc1ccc(C(=O)N2CCC(N3CCCCC3)CC2)cc1)c1cc(-c2cccc(C(F)(F)F)c2)ccc1O [TCMDC-139090]	-1.594
O=C(CNC1CCCCC1)Nc1cccc(C(=O)Nc2cccc(C(F)(F)F)c2)c1 [TCMDC-123711]	29.34
COc1ccc(-c2ccc(NC(=O)c3cccc(F)c3)cc2)cc1CN1CCCN(C)CC1 [TCMDC-132528]	79.48
COc1ccc(-c2c(-c3ccc(OCc4ccccc4)cc3O)n[nH]c2C(F)(F)F)cc1 [TCMDC-124771]	-11.85
CCN(CCCN1CCCCC1)c1cc(C)nc(Nc2cc(C(F)(F)F)ccc2C)n1 [TCMDC-132448]	19.94
CCOC(=O)c1cncc(/C=C/c2cc(C)cnc2N)c1 [TCMDC-134321]	18.35
NC1=NC2(CCCCC2)N(OCCCCCCCCNc2nc(N)nc(N)n2)C(N)=N1 [TCMDC-140517]	6.685
